# Cruzain noTriton – blocks cruzain activity in detergent-free assay; P25779; Potency, µM, actives largely listed as inhibitors; AID 1476; purified cruzain, Z-FR-AMC fluorescence, no detergent; 2.3% of 200,000 active; further: nearly all actives have a fitted effect of over 40% in size
# Target sequence (P25779 123-467 limits assumed): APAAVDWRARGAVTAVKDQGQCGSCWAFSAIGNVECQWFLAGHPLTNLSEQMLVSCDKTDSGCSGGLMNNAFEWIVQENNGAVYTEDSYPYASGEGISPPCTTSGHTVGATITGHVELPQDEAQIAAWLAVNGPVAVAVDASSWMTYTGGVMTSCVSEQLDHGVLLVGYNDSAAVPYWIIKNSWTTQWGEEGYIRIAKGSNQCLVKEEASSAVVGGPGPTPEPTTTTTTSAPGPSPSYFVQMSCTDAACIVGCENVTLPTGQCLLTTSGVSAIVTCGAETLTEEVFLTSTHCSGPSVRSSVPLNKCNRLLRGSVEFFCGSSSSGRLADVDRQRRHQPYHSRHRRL
#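 Purified cruzain at 1.5 nM, pre-incubated 15 min with compound at room temperature in 100 mM sodium acetate pH 5.5, 5 mM DTT, 0.00005% Triton X-100. Reaction started with 2 uM Z-FR-AMC; AMC fluorescence increase over 60 s gives rate.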
# Cruzain inh Det – cruzain (T. cruzi) inhibition with detergent. P25779. purified cruzain, Z-FR-AMC fluorescence, 0.01% Triton. Potency, µM, hits mostly inhibitors. 0.43% of 200,000 active. AID 1478; further: nearly all actives have a fitted effect of over 40% in size
#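 In this qHTS format, compounds are incubated with 1.5 nM cruzain for 15 min at room temperature before 2 uM Z-FR-AMC is added. Release of AMC is followed at 360/450 nm, and progress is taken as the 60 s fluorescence difference.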
# A number is an active result; n = inactive; u = inconclusive; ! = not confirmed by another sample. Hits are enriched below; roughly 2.4% of the tested compounds scored in any of these assays. The call rests on the fitted dose curve; in most records, active means well fitted curve in the direction sought with a large enough effect; inconclusive means small, poorly fitted or top-dose-only effect, or another doubt; inactive means no such curve, though single readings can be large; an effect the other way counts as inactive or inconclusive.
SMILES,Cruzain noTriton,Cruzain inh Det
Cc1ccc(S(=O)(=O)Oc2cc(S(=O)(=O)O)cc3cc(S(=O)(=O)O)cc(N)c23)cc1,n,n
O=C(Nc1ccc(Cl)c(Cl)c1)C1CC(=O)N(c2ccc(Br)cc2)C1 (stereo not drawn),20µM,n
COc1ccccc1NS(=O)(=O)c1cc(NC(=O)Nc2cccc(C)c2)ccc1N1CCCCC1,5µM,n
Cc1ccc(CNC(=O)CCCn2c(=O)c3ccccc3n(Cc3ccc(Cl)cc3)c2=O)cc1,n,n
Cc1cc(O)c(C(c2ccc(Cl)cc2)N2CCN(c3ccccc3)CC2)c(=O)n1Cc1ccco1 (stereo not drawn),u,n
Cc1cccc(NC(=O)CN2C(=O)N/C(=C\c3ccc(N4CCOCC4)cc3)C2=O)c1,n,n
Cc1cc(C(=O)CSc2nnc(-c3ccccc3)o2)c(C)n1CC1COc2ccccc2O1 (stereo not drawn),20µM,n
O=S(=O)(Nc1nc2ccccc2nc1N1CCN(c2ccccc2)CC1)c1ccc(F)cc1,32µM,n
CCOc1ccc(C2C(C#N)=C(N)SC(N)=C2C#N)c(OCC)c1,n,n
Cc1cc(C)c2nc(NNC(=O)c3cc(-c4cccs4)nc4ccccc34)sc2c1,u,n
N=C1/C(=C/c2cccn2CCOc2ccccc2)C(=O)N=C2SC=C(c3ccccc3)N12,6.3µM,n
CCOC(=O)c1cccc(NC(=O)Cn2ncc3c4ccccc4n(Cc4ccccc4)c3c2=O)c1,n,n
Cc1ccccc1C(=O)NC(=S)Nc1sc2c(c1C#N)CCC(C)C2 (stereo not drawn),16µM,n
Cc1ccc(CN2C(=O)C3(c4ccccc42)N(c2cccc(F)c2)C(=O)CS3(=O)=O)cc1 (stereo not drawn),1.6µM,n
Cc1cccc(-n2c(C)cc(/C=C3\C(=N)N4N=C(CC(C)C)SC4=NC3=O)c2C)c1,u,n
CCOc1ccccc1NC(=O)Nc1cc2c(cc1N1CCCCC1)n(CC)c(=O)n2CC,n,n
COc1ccc(CCNC(=O)c2sc3ccccc3c2Cl)cc1OC,n,n
CCc1ccccc1N1CC(c2nc3ccccc3n2CCC2CCCCC2)CC1=O (stereo not drawn),n,n
CNc1oc(-c2ccc(C)cc2)nc1P(=O)(c1ccccc1)c1ccccc1,n,11.2µM
CN(C)c1ccc(CC(=O)c2nc3ccccc3s2)cc1,20µM,n
C[C@H](N)c1nnc(SCC(=O)N(C)C)o1,n,n
Cc1ccc(NC(=O)CSc2nnc(C)n3c2cc2sccc23)c(C)c1,n,n
COc1cccc(NC(=O)N2CCN3CCCCC3C2)c1 (stereo not drawn),n,n
O=C(Nc1ccccc1)O/N=C/c1ccccc1Cl,n,n
Cc1ccc2nc(N3CCN(C(=O)C4COc5ccccc5O4)CC3)sc2c1 (stereo not drawn),n,n
SMILES,Cruzain noTriton,Cruzain inh Det
COC(=O)c1ccc2c(=O)n(CCCCCC(=O)N3CCN(c4cc(C)ccc4C)CC3)c(=O)[nH]c2c1,n,n
CCN(C(=O)Cn1c(SCC(=O)Nc2ccc(OC)cc2)nc2ccccc21)c1cccc(C)c1,u,n
COc1ccc(NC(=O)C(c2ccccc2)N(C)C(=O)/C=C\c2ccc3c(c2)OCO3)cc1 (stereo not drawn),n,n
CCc1ccccc1Nc1sc(C(=O)c2ccccc2)c(N)c1S(=O)(=O)c1ccccc1,6.3µM,n
CCCN(CCC)S(=O)(=O)c1ccc(C(=O)Nc2nc3c(s2)CCc2ccccc2-3)cc1,7.9µM,n
C/C(=C\C(=O)c1ccc(F)cc1)Nc1ccc(N2CCOCC2)cc1,n,n
CC(=O)Nc1cccc(NC(=O)CSc2ccc(-c3sc(-c4ccccc4)nc3C)nn2)c1,u,n
Cc1ccc(-n2ncc(C(=O)NCc3ccccc3)c2C2CCN(C(=O)OC(C)(C)C)CC2)cc1,n,n
CCCCCCNC(=O)Nc1ccc(S(=O)(=O)Nc2ccc(CCNC[C@H](O)COc3ccc(O)cc3)cc2)cc1,n,n
Cc1ccc(CNC(=O)c2cc3c(s2)-c2ccccc2SC3)cc1,u,n
CCOc1cc(/C=C(\C#N)C(=O)Nc2ccc(C)cc2)ccc1OCc1cc(=O)n2nc(CC)sc2n1,n,n
CCCCC/C=C\C[C@@H](O)/C=C/C=C/C=C/[C@@H](O)CCCC(=O)O,n,n
O=C(Nc1ccc(N2CCCC2)cc1)c1cccc(F)c1,u,n
Cc1cccc(C)c1OCC(=O)N=Nc1c(O)[nH]c2ccc(Br)cc12,n,n
O=C(Nc1ccc(N2CCCC2)cc1)c1ccc2ccccc2c1,15.8µM,n
CCN(CC)c1ccc(N2C(=O)/C(=C\c3cccs3)SC2=S)cc1,25µM,n
COCC(C)NC(C(=O)Nc1ccc(C)c(Cl)c1)c1ccccc1 (stereo not drawn),n,n
CN(C)Cc1c(O)ccc2oc(Cc3ccccc3)cc12,n,n
O=C(N/N=C/c1ccccc1Cl)c1[nH]c2ccc(Br)cc2c1-c1ccccc1,13µM,n
CCOc1ccccc1NC(=O)COC(=O)C(CC(C)C)N1C(=O)C2CC=CCC2C1=O (stereo not drawn),n,n
CC(C)CC(NC(=O)C1CCCN1C(=O)OC(C)(C)C)C(=O)NCC(N)=O (stereo not drawn),n,n
CC1CCN(c2oc(Cc3cccc4ccccc34)nc2C#N)CC1,n,n
Cc1cc(S(=O)(=O)n2ccnc2C(C)C)cc([N+](=O)[O-])c1C,n,n
CN(C)C(=O)c1ccc2c(c1[N+](=O)[O-])C(=O)c1ccccc1C2=O,n,n
CCc1ccc2[nH]c3nc(SCc4nnc(-c5ccc(C)cc5)o4)nnc3c2c1,13µM,n
SMILES,Cruzain noTriton,Cruzain inh Det
COc1ccc(OC)c(CCNC(=O)c2cc3cccc4c3n2CC(C)S4)c1 (stereo not drawn),n,n
COc1ccc(S(=O)(=O)c2c(Nc3ccc(C)cc3C)sc(C(=O)c3ccc(F)cc3)c2N)cc1,5µM,n
CCCCn1c(=O)[nH]c(=O)c2c1nc(COc1ccc(C#N)cc1)n2CCC,n,n
CCn1c(O)c(/C=C2\C=Nc3ccccc32)sc1=Nc1ccc(C)cc1,16µM,n
O=C(O)CCC(=O)c1ccc[nH]1,n,n
COc1cc(/C=N/NC(=S)N/N=C/c2cc(OC)c(OC)c(OC)c2)cc(OC)c1OC,u,14µM
C[N+]1(C)CC(O)[C@H](C(=O)[O-])C1 (stereo partly drawn),n,n
Cc1cc(C(=O)NCC(=O)OCC(=O)Nc2ccc(OC(F)F)cc2)ccc1[N+](=O)[O-],10µM,11µM
O=C(COc1ccccc1)N(Cc1ccccc1)c1nc(-c2ccccc2)cs1,u,n
COc1ccc(NC(=O)COC(=O)CNC(=O)c2cc(OC)c(OC)c(OC)c2)cc1,n,n
CCc1ccc2[nH]c3nc(SCC(=O)NNC(=O)c4ccc(C(C)(C)C)cc4)nnc3c2c1,4µM,n
CCCCN1C(=O)/C(=C/C=C2\N(C)c3ccccc3C2(C)C)SC1=S,31.6µM,n
Cc1ccc(C)c(CN2C(=O)C3(c4ccccc42)N(c2cccc(C(F)(F)F)c2)C(=O)CS3(=O)=O)c1 (stereo not drawn),1.3µM,n
N#Cc1nc(Cc2cccc3ccccc23)oc1N1CCN(c2ccccc2)CC1,7.9µM,n
O=C(Nc1nc2c(s1)CCCC2)c1cccnc1,n,n
O=c1cc(N2CCN(c3ccccc3F)CC2)[nH]c(=O)n1-c1ccc(Br)cc1,25µM,n
Cc1ccc(/C=C/C(=O)Nc2nc(-c3cccs3)ns2)cc1,u,n
NC(=O)CC[C@H](NC(=O)c1ccc(F)cc1)C(=O)OCC(=O)Nc1ccc(N2CCOCC2)cc1,u,25.1µM
COc1ccc(OC)c(S(=O)(=O)Nc2cc3c(C(C)=O)c(C)oc3c3ccccc23)c1,n,n
O=C1/C(=C\c2ccccc2)CCc2c1[nH]c1ccccc21,u,n
Fc1ccccc1,n,n

# Assay outcomes (PubChem)
